# Assay outcomes deposited in PubChem BioAssay by National Center for Advancing Translational Sciences (NCATS).
# D3 ag: qHTS of D3 Dopamine Receptor Agonist: qHTS | D(3) dopamine receptor (Homo sapiens), P35462 | D3R DiscoveRx beta-arrestin cells, luminescence, 90 min | max activation, % | 410,000 tested, 0.58% active | AID 652048, 2013; in the data active = max activation above about 30%; also: 0% is about no effect
#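 Agonist mode: compounds and dopamine controls were applied to plated cells for 90 min at 37 degrees C after an overnight attachment at 1500 cells/well. Luminescent read-out followed 30 - 60 minutes at room temperature with DiscoveRx detection reagent.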
# D3 antag: qHTS of D3 Dopamine Receptor Antagonist: qHTS; D(3) dopamine receptor (Homo sapiens), P35462; D3R cells, DiscoveRx beta-arrestin luminescence, antagonist mode; stronger effect = lower value; max response, negative = inhibition, %; 360,000 tested, 2.5% active; in the data active = max response below about -50%; inconclusive = no clear call, values can overlap the other calls; also: % is scaled to controls: 0 for no effect and ±100 for the full control effect
#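 Cells plated overnight at 1500 cells/well, then exposed to library compounds with dopamine controls for 90 minutes at 37 degrees C. DiscoveRx reagent added for 30–60 minutes at room temperature; luminescence read, quantitative HTS format.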
# ClpP mod: qHTS Assay for Activators of ClpP. AID 651965, 2013. 340,000 tested, 1.9% active. purified B. subtilis ClpP, FRET peptide cleavage, 20 min. Potency, µM (doses to about 57.5 µM), for the others: top-dose activity change, negative = active; active = well fitted falling curve with a large enough effect; inconclusive = small, poorly fitted or top-dose-only effect; inactive = no such curve, though single readings can be large or run the other way; also: potency is read from the fitted curve at half-maximal effect; the source files actives as falling curves though it sought activators and does not explain the sign; nearly all actives have a fitted effect of over 65% in size
# Target sequence (P80244 whole entry, looked up): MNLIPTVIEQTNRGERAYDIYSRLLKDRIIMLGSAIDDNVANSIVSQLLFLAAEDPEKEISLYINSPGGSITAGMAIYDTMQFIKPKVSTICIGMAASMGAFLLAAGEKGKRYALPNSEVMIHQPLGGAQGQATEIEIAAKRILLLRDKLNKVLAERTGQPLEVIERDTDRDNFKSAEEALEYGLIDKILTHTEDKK
#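 ClpP 10 microg/mL final, pH 8 Tris/KCl buffer with BSA, glycerol, Tween-20; compound pinned in; FRET-FV substrate; RT 20 min; Ex320/Em430; ΔFRET vs ADEP 5.8 microM, DMSO, no enzyme.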
# GLP-1R agonist: qHTS of GLP-1 Receptor Agonists; Glucagon-like peptide 1 receptor (Homo sapiens), P43220; HEK293 GLP-1R CRE-luciferase, luminescence, 4-6 h; cells express a hypersensitive GLP-1R form; AID 624172, 2012; 380,000 tested, 0.007% active; Potency, µM (top dose mostly 45.6 µM), without a hit: top-dose activation, hits mostly activators; also: potency is read from the fitted curve at half-maximal effect; % of control where 0% means no effect
# Target sequence (P43220 whole entry, looked up): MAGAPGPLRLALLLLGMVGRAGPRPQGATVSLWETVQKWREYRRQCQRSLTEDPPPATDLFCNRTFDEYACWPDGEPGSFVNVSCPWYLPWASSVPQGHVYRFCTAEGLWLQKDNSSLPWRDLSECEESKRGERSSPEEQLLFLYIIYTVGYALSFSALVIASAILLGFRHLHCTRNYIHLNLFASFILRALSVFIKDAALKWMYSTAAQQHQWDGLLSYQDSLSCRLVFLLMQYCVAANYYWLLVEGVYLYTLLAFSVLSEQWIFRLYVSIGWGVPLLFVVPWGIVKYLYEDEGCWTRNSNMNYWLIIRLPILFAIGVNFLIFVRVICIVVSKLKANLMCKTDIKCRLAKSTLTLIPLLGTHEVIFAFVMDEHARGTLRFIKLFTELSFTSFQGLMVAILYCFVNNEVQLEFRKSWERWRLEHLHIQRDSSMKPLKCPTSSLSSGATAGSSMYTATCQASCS
# GLP1R inv ag: qHTS of GLP-1 Receptor Inverse Agonists (Inhibition Mode); Glucagon-like peptide 1 receptor (Homo sapiens), P43220; HEK293 GLP-1R CRE-luciferase, luminescence, 24 h; GLP-1R form is constitutively active; Potency, µM (series often up to 38.3 µM), for inactives: at the highest dose activity change, negative = inhibition, hits mostly inhibitors; 410,000 tested, 1.6% active; also: potency is read from the fitted curve at half-maximal effect; % is scaled to controls: 0 for no effect and ±100 for the full control effect; nearly all actives have a fitted effect of over 55% in size
#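 Using stably transfected HEK293 (constitutively active GLP-1R, cAMP-luciferase reporter), compounds were incubated 24 hr and luciferase measured by luminescence.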
# GLP1R cytotox: qHTS of GLP-1 Receptor Inverse Agonists: Cytotox Screen; 410,000 tested, 0.13% active; HEK293 cAMP-luciferase reporter cells, luminescence, 24 h; Potency, µM (series often up to 38.3 µM), inactives show at the top dose activity change, negative = inhibition, usual class: inhibitors;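 also: loss of luciferase light is scored as toxicity; potency is read from the fitted curve at half-maximal effect; % is scaled to controls: 0 for no effect and ±100 for the full control effect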
#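 Seeding density was 200 cells/uL; after overnight-length (12 h) culture, 23 nL compounds went on for 24 h at 37 °C. Readout used a luciferase detection reagent, luminescence taken after 12 min at room temperature.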
# Starred values were filed as active, the others as inactive; u = inconclusive; x = not tested or not shown; [ ] = remark or other dose. Rows were chosen to be rich in hits. Some 5.7% of all compounds tested hit in one or more screens of this group. Unless noted, calls follow the shape of the dose curve; as a rule, active = well fitted curve in the direction sought with a large enough effect; inconclusive = small, poorly fitted or top-dose-only effect, or another doubt; inactive = no such curve, though single readings can be large; an effect the other way counts as inactive or inconclusive.
SMILES,D3 ag,D3 antag,ClpP mod,GLP-1R agonist,GLP1R inv ag,GLP1R cytotox
O=C(CN1C2CCCC1CC(NC(=O)c1ccco1)C2)Nc1ccccc1C(F)(F)F (centres undefined),8,8,0%,-4%,u,-12%
CCOC(=O)c1cnn(-c2nc3c(C)cccc3s2)c1C(F)(F)F,0,-10,28µM*,-2%,2%,-6%
CC1CN(C(=O)CCC(=O)Nc2cc(F)ccc2F)c2ccccc2S1 (centres undefined),1,x,-6%,x,u,10%
OC(COCc1cccs1)CN1CCN(c2ccccn2)CC1 (centres undefined),57*,-25,-9%,-5%,6%,6%
COc1ccc(NC(=O)N(C)C[C@H]2Oc3c(NC(=O)Nc4ccccc4)cccc3C(=O)N([C@H](C)CO)C[C@@H]2C)cc1,12,6,-1%,8%,12%,-3%
Cc1ccc(NC(=O)/C(=C/c2cccc([N+](=O)[O-])c2)NC(=O)C2CCCCC2)cc1,0,-7,4%,-10%,-1%,1%
COc1cccc(C(NC(C)=O)c2nc(-c3ccc(F)c(Cl)c3)cs2)c1 (centres undefined),8,30,0%,11%,2%,-5%
COc1ccc2cc(C(=O)NCc3ccco3)c(=Nc3ccc(C(=O)O)cc3)oc2c1,-3,-9,20µM*,-6%,-11%,-19%
COc1ccc(S(=O)(=O)N(C)c2ccc(C(=O)N3CCCCC3)cc2)cc1OC,9,14,x,22%,50%,-4%
CC(C)C(=O)Nc1nnc(SCc2cc(=O)n3ccccc3n2)s1,1,x,-15%,x,5%,0%
CCNC(=S)N/N=C(\C)c1ccc2ccccc2c1OC(F)F,30*,-5,2%,21%,u,u
CC(C)=CCC(C)(C)CNC(=O)NC1CCCCC1,-7,0,1%,-3%,10µM*,-1%
CSc1ccc2nnc(-c3ccc(C)cc3)n2n1,x,x,-17%,x,x,x
COC(=O)C[C@H]1c2cc(F)cc(F)c2S(=O)(=O)N1C1CCN(Cc2ccccc2)CC1,-66,-69*,0%,11%,1%,0%
N#Cc1cccc(NC(=O)Cn2c3[n+](c4ccc(C(F)(F)F)cc42)CCCCC3)c1,-52,-74*,-13%,-6%,6%,11%
Cc1ccc(C)c(S(=O)(=O)Nc2ccc(C(=O)NCC(c3ccco3)N(C)C)cc2)c1 (centres undefined),0,-53*,-1%,15%,u,-3%
O=C(NCC(=O)N1CCN(C(c2ccccc2)c2ccccc2)CC1)c1ccccc1F,5,-1,x,5%,8.9µM*,-17%
C#CCn1c(S(=O)(=O)Cc2ccc(F)cc2)nc(-c2ccccc2)c1-c1ccccc1,-13,-18,-17%,-3%,5.6µM*,4%
CCOc1cc(S(=O)(=O)NCC2OCCc3ccccc32)c(OCC)cc1-n1cnnn1 (centres undefined),2,-11,13µM*,12%,0%,-1%
OC(COc1ccc2c(c1)OCO2)CN1CCN(c2ccccc2)CC1 (centres undefined),14,-63*,x,1%,8.9µM*,0%
C=CCNCCOc1ccccc1-c1ccccc1,-17,-64*,0%,6%,-12%,-27%
Cc1cc(-c2ccc(S(=O)(=O)Nc3cccc(Cl)c3C)cc2)on1,7,x,3%,x,u,-19%
OC(COc1ccc(F)cc1)CN1CCN(c2ccccc2F)CC1 (centres undefined),-9,-18,-3%,-5%,u,-6%
Nc1c(C(=O)NC2CC2)c2nc3ccccc3nc2n1-c1ccc2c(c1)OCO2,1,8,32µM*,-17%,0%,-7%
CCCCCC(=O)NNC(=O)c1ccc(F)cc1,3,25,2.8µM*,-7%,11%,-13%
SMILES,D3 ag,D3 antag,ClpP mod,GLP-1R agonist,GLP1R inv ag,GLP1R cytotox
CO[C@H]1CN(C)C(=O)c2cc(NC(=O)C3CCOCC3)ccc2OC[C@H](C)N(Cc2nccs2)C[C@H]1C,5,20,1%,x,1%,-3%
COc1ccccc1CNC(=O)[C@H](C)NC(=O)C1CCN(C(=O)[C@@H](N)C(C)C)CC1,38*,-5,2%,-3%,10%,-24%
C/C(=N/N=C(\C)c1ccccc1O)c1ccccc1O,4,7,x,5%,22%,8%
CC(C)n1c(O)c(N=NC(=O)CNC(=O)Cc2ccc(Cl)cc2)c2ccccc21,-3,-15,1%,23%,u,u
COCCCn1c(=O)c2sccc2n2c(CCCC(=O)Nc3cccc(OC)c3)nnc12,15,x,-8%,x,5%,-18%
CCN(C(=O)COC(=O)c1c(NC(C)=O)sc(C)c1C)c1c(N)n(Cc2ccccc2)c(=O)[nH]c1=O,0,11,-9%,-1%,2%,-20%
O=c1/c(=C/c2ccco2)sc2n1CN(c1cccc(Br)c1)CN=2,1,-61*,-3%,1%,-1%,4%
O=S(=O)(NCc1ccccc1)c1ccccc1NCCc1ccccc1,7,-14,u,-5%,u,2%
Cc1ccc(-c2csc3nc4cc(C(N)=O)ccc4c(=O)n23)cc1,1,-61*,4%,4%,6%,6%
N#CC1=C(N)Oc2n[nH]c(-c3cccs3)c2C1c1ccoc1 (centres undefined),-5,-23,28µM*,0%,10%,10%
CCCCNC(=O)Oc1cccc(N2CCCC2=O)c1,5,-69*,-1%,-2%,3%,-13%
CSCCC(C(=O)NC(C)(C)C)n1c(-c2cccc(NC(C)=O)c2)nc2ccccc21 (centres undefined),0,12,5%,x,22%,-7%
CCCN1CCC2(CC1)NC(C(=O)O)Cc1c2[nH]c2ccccc12 (centres undefined),-2,10,-5%,-3%,-14%,-14%
Cc1cccc(S(=O)(=O)NC(=O)C2(C)CCN2C(=O)c2c(C)noc2C)c1 (centres undefined),15,0,-1%,-6%,23%,-3%
O=C(NCCCN1CCCC1=O)c1cccc(N2CCCC2=O)c1,-5,-1,0%,-6%,1%,0%
COc1ccccc1N1CCN(CCC(=O)Nc2ccc(F)cc2)CC1,-18,-98*,1%,3%,-31%,8%
CN1CCN(S(=O)(=O)c2ccc(Cl)cc2)CC1,4,5,-1%,-6%,1%,-9%
COc1ccc(C)cc1NC(=O)C1CC(=O)N(CCc2ccccc2)C1 (centres undefined),40*,-6,-1%,-5%,-15%,-1%
CC(C)(C)c1cc(C(=O)NNc2ccc(OC(F)(F)F)cc2)n(Cc2ccccc2)n1,-4,1,x,4%,2.2µM*,6%
